According to PubChem BioAssay AID651663 (NMMLSC, 2012):
Unmarked numbers belong to inactive results.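 The calls were made as follows: active = fitted half-maximal signal drop concentration below 100 µM; inactive = the rest.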

Biological target: ATP-binding cassette sub-family B member 6 (Homo sapiens) (UniProt Q9NP58)
Assay: ABCB6 transporter inhibitors, porphyrin accumulation, dose response, flow cytometry, K562-ABCB6 cells, powder set 01 (AID 651663)
Conditions: 1 h; series mostly up to 100 µM; response % of control, lower = inhibition: at the top concentration

ATP-binding cassette sub-family B member 6 (Homo sapiens), sequence (Q9NP58 whole entry, looked up): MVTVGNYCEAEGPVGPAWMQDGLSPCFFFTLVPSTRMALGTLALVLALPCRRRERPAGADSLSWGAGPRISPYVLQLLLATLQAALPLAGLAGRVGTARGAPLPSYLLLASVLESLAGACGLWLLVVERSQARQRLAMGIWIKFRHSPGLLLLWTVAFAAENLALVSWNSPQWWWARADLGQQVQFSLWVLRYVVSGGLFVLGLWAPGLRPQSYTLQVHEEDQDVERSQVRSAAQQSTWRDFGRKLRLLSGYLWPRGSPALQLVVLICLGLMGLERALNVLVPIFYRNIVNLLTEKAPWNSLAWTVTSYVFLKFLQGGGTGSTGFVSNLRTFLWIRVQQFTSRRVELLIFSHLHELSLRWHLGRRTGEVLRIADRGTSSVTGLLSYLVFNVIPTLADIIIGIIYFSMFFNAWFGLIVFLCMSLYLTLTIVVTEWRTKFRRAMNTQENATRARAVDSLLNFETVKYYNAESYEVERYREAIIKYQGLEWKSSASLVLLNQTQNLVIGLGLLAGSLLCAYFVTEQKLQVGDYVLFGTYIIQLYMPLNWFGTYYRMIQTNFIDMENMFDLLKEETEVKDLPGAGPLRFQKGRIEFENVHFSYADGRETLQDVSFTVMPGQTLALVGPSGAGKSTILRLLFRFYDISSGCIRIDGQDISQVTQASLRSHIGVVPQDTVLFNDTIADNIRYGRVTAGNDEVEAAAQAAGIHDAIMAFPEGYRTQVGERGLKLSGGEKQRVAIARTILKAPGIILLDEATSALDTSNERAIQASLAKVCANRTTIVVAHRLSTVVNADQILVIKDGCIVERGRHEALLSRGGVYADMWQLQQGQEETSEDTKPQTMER

| SMILES | response % of control, lower = inhibition [%] |
| --- | --- |
| CCc1ccc(NC(=O)c2nc(S(=O)(=O)Cc3ccccc3)ncc2Cl)cc1 | 79.5 |
| CCOc1ccccc1NC(=O)c1nc(S(=O)(=O)Cc2cccc(C)c2)ncc1Cl | 91.9 |
| CC(=O)Nc1ccc(NC(=O)c2nc(S(=O)(=O)Cc3cccc(C)c3)ncc2Cl)cc1 | 360 |
| CC(=O)Nc1ccc(NC(=O)c2nc(S(=O)(=O)Cc3ccccc3)ncc2Cl)cc1 | 78.9 |
